From ChEMBL document CHEMBL2218924, “A broad activity screen in support of a chemogenomic map for kinase signalling research and drug discovery” (Biochem J, 2013)

Key:
[1] = molecular target: Serine/threonine-protein kinase SIK1 (Homo sapiens) (UniProt P57059); details: at 10 µM
[2] = molecular target: Serine/threonine-protein kinase 33 (Homo sapiens) (UniProt Q9BYT3); details: at 1 µM
[3] = molecular target: Serine/threonine-protein kinase 33 (Homo sapiens) (UniProt Q9BYT3); details: at 10 µM
[4] = molecular target: Serine/threonine-protein kinase PLK2 (Homo sapiens) (UniProt Q9NYY3); details: at 1 µM
Sequence of Serine/threonine-protein kinase PLK2 (Homo sapiens) (Q9NYY3 whole entry, looked up): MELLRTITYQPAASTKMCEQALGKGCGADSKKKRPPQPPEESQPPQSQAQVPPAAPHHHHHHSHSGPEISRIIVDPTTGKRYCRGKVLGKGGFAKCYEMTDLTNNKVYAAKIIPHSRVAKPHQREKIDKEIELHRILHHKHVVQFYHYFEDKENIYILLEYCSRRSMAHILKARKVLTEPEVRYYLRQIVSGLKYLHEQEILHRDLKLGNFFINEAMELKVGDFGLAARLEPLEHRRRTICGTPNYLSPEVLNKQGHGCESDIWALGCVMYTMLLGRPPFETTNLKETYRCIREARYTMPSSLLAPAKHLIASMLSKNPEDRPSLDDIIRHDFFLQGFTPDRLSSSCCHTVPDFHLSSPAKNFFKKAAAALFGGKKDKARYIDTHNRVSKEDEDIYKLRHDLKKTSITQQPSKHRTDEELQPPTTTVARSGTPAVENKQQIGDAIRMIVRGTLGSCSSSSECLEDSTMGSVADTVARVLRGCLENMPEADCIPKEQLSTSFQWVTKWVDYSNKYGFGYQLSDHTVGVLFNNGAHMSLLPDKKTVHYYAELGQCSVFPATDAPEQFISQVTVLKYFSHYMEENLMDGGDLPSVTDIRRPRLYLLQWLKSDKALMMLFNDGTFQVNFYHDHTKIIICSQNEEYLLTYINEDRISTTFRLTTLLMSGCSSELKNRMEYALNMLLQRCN

[5] = molecular target: Serine/threonine-protein kinase PLK2 (Homo sapiens) (UniProt Q9NYY3); details: at 10 µM
[6] = molecular target: Tyrosine-protein kinase SYK (Homo sapiens) (UniProt P43405); details: at 1 µM
[7] = molecular target: Tyrosine-protein kinase SYK (Homo sapiens) (UniProt P43405); details: at 10 µM
[8] = molecular target: T1, Mitogen-activated protein kinase kinase kinase 7 (Homo sapiens) (UniProt O43318); details: at 1 µM
T1 sequence (whole entry): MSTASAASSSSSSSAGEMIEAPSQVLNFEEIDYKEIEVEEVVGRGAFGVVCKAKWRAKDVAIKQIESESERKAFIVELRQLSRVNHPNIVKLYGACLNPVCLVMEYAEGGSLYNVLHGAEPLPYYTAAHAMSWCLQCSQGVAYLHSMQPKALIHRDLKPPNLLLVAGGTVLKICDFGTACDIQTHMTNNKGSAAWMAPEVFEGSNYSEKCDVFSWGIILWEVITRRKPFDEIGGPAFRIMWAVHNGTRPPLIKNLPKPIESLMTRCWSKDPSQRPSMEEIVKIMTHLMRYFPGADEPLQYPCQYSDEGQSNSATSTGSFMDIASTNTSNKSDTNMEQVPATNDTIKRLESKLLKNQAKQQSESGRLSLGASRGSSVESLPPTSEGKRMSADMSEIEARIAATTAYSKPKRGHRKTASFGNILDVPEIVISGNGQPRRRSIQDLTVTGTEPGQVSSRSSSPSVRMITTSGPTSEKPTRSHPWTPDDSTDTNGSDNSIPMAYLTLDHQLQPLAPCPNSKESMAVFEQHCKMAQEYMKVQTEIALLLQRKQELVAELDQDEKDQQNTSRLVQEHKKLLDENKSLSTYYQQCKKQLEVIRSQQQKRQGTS

[9] = molecular target: T1, Mitogen-activated protein kinase kinase kinase 7 (Homo sapiens); details: at 10 µM
[10] = molecular target: T2, Serine/threonine-protein kinase TAO1 (Homo sapiens) (UniProt Q7L7X3); details: at 1 µM
T2 sequence (whole entry): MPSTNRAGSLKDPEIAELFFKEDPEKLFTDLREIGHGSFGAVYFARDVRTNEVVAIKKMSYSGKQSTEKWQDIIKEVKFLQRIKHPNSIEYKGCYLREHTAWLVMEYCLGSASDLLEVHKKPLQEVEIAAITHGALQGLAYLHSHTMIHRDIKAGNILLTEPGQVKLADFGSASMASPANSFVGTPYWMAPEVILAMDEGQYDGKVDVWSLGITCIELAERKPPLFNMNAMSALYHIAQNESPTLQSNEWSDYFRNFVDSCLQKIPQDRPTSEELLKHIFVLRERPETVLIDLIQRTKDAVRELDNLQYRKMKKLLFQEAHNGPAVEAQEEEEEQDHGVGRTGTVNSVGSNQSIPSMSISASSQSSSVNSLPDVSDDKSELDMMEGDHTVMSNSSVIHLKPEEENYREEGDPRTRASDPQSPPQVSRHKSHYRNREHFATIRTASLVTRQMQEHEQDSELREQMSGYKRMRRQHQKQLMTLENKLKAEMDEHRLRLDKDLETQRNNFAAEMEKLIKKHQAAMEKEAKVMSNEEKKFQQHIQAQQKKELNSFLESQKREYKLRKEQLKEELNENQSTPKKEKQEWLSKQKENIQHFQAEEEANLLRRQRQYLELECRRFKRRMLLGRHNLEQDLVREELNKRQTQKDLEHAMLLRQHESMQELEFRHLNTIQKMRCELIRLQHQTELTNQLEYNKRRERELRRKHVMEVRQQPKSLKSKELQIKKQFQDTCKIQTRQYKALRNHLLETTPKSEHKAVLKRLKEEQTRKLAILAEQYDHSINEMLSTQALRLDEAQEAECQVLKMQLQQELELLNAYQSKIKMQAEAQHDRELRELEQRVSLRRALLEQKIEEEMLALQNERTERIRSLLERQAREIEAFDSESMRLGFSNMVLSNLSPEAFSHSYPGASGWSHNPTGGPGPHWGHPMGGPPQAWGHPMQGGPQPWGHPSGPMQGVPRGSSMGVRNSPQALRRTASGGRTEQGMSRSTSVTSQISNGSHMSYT

[11] = molecular target: T2, Serine/threonine-protein kinase TAO1 (Homo sapiens); details: at 10 µM
[12] = molecular target: T3, Serine/threonine-protein kinase TBK1 (Homo sapiens) (UniProt Q9UHD2); details: at 1 µM
T3 sequence (whole entry): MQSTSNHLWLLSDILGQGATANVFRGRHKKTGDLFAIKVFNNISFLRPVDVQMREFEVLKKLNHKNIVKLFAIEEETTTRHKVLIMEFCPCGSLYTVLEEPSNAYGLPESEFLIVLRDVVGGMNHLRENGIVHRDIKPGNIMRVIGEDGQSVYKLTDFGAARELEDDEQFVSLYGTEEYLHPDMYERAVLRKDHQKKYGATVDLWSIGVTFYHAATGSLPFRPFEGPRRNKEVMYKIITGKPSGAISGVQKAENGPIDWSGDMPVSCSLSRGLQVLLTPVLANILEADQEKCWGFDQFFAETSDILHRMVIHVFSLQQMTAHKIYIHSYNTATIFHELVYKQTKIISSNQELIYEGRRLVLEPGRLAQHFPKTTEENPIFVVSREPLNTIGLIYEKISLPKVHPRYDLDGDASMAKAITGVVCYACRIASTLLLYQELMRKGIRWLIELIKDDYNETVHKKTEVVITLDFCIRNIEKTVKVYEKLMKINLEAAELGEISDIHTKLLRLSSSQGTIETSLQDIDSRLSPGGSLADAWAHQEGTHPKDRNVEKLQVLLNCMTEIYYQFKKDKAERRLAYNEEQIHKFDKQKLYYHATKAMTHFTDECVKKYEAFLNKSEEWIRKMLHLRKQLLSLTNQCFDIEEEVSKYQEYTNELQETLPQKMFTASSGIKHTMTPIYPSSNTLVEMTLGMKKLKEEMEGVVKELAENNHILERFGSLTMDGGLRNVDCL

[13] = molecular target: T4, Serine/threonine-protein kinase TAO2 (Homo sapiens) (UniProt Q9UL54); details: at 10 µM
T4 sequence (whole entry): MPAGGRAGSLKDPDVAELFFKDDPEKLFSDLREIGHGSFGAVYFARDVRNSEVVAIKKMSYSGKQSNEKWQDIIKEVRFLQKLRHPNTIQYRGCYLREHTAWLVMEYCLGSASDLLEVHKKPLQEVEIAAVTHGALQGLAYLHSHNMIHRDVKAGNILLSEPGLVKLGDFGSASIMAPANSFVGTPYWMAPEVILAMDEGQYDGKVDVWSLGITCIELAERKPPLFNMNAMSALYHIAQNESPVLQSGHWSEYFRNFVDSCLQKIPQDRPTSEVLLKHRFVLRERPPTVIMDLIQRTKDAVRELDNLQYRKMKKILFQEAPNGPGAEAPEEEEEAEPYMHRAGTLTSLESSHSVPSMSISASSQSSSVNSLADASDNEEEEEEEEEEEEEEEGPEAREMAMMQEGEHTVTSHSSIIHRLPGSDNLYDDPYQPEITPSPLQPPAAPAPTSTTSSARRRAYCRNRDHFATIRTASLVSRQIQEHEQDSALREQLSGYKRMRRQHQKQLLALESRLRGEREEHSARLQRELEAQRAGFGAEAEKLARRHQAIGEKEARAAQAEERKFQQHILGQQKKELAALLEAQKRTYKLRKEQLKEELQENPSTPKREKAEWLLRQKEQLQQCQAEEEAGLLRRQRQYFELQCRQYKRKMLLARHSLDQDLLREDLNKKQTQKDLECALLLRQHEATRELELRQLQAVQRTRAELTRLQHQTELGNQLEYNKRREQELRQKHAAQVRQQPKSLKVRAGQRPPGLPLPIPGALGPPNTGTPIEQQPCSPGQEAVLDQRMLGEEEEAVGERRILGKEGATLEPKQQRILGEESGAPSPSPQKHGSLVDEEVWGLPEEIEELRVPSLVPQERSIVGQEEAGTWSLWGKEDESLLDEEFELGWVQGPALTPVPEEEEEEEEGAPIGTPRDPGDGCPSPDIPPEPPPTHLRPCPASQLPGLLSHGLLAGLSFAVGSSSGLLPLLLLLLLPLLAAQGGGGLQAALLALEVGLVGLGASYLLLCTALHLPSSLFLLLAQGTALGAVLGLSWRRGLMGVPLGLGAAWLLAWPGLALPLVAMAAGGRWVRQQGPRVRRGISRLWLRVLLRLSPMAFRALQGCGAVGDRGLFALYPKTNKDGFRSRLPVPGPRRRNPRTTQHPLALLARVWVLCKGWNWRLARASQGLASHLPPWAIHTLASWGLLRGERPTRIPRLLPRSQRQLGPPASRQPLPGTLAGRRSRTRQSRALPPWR

[14] = molecular target: T5, Serine/threonine-protein kinase TAO3 (Homo sapiens) (UniProt Q9H2K8); details: at 1 µM
T5 sequence (whole entry): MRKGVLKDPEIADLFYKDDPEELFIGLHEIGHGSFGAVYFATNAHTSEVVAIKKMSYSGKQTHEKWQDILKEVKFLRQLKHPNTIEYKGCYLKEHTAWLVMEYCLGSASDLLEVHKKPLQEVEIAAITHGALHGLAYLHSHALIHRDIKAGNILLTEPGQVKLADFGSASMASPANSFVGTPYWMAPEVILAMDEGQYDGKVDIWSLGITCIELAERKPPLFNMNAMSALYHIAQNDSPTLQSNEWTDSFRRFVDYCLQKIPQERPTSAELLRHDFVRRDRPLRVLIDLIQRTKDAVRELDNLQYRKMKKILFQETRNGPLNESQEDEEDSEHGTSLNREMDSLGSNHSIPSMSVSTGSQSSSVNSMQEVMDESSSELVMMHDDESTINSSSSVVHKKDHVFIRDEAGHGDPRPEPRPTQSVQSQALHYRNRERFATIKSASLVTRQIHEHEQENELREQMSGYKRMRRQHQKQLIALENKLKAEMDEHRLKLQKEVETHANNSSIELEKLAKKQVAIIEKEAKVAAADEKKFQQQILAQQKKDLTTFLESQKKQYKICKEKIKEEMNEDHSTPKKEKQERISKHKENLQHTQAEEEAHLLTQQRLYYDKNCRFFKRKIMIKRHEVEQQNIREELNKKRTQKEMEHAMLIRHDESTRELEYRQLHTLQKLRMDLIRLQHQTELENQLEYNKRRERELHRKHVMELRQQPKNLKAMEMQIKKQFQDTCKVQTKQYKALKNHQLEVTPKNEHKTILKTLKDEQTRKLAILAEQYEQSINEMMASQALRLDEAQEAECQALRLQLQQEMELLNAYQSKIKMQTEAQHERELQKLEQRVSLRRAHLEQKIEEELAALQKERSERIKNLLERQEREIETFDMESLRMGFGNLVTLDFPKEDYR

[15] = molecular target: SRSF protein kinase 2 (Homo sapiens) (UniProt P78362); details: at 10 µM
Sequence of SRSF protein kinase 2 (Homo sapiens) (P78362 whole entry, looked up): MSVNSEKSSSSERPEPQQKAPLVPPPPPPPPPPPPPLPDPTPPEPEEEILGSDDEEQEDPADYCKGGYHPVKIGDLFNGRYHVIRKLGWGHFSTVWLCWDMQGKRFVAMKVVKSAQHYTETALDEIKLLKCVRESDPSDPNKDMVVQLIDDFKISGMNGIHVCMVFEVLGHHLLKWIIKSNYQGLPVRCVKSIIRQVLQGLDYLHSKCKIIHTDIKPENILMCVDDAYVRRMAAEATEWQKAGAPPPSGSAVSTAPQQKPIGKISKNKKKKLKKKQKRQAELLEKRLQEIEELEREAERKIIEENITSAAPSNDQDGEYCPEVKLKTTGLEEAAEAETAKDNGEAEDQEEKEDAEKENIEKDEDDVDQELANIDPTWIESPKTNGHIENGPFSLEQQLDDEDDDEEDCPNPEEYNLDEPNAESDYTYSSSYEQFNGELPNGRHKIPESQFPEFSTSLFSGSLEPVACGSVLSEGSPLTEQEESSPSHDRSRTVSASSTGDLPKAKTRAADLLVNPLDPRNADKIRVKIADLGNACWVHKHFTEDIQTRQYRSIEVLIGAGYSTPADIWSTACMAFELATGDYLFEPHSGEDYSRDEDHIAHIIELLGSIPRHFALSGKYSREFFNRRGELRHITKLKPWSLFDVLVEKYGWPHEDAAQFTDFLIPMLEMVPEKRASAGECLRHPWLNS

[16] = molecular target: T5, Serine/threonine-protein kinase TAO3 (Homo sapiens); details: at 10 µM
[17] = molecular target: SRSF protein kinase 2 (Homo sapiens) (UniProt P78362); details: at 1 µM
[18] = molecular target: T4, Serine/threonine-protein kinase TAO2 (Homo sapiens); details: at 1 µM
[19] = molecular target: SRSF protein kinase 1 (Homo sapiens) (UniProt Q96SB4); details: at 10 µM
Sequence of SRSF protein kinase 1 (Homo sapiens) (Q96SB4 whole entry): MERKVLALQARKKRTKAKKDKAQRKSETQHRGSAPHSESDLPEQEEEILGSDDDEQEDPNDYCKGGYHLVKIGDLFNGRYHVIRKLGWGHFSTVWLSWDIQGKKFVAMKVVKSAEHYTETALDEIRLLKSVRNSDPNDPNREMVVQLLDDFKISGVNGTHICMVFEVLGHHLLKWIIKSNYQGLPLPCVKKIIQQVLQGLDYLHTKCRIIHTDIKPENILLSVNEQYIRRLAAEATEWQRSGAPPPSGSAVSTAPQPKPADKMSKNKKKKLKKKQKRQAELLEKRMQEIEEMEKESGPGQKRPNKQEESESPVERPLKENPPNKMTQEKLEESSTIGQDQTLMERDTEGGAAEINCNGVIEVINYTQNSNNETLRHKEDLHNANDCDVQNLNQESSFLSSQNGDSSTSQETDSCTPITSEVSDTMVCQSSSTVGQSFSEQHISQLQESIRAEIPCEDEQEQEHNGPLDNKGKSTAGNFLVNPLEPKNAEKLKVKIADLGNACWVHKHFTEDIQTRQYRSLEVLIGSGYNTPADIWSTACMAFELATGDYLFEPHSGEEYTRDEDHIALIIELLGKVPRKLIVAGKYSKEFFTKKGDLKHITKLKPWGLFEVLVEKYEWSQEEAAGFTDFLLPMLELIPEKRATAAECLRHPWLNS

Sequence of Serine/threonine-protein kinase SIK1 (Homo sapiens) (P57059 whole entry): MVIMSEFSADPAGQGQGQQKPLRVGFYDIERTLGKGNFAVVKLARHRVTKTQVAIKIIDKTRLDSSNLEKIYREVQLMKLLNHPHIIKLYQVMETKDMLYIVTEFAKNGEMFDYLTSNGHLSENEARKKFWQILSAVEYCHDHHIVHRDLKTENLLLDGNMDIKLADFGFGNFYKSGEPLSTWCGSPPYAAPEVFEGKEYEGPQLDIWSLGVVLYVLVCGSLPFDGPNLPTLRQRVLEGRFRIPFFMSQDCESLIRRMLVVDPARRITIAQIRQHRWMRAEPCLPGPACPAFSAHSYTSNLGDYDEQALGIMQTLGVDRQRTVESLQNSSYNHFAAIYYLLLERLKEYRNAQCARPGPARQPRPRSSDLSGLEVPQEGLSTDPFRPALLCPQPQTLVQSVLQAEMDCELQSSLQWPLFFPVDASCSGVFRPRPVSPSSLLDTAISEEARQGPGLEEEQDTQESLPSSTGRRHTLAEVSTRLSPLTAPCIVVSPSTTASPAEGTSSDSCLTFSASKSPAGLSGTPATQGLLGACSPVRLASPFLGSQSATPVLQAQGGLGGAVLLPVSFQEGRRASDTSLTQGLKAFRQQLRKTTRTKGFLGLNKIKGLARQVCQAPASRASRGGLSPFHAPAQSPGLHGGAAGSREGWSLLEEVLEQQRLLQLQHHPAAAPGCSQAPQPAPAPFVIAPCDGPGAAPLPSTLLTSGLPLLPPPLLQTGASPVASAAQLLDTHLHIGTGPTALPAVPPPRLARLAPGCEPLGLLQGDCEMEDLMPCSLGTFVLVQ
Sequence of Serine/threonine-protein kinase 33 (Homo sapiens) (Q9BYT3 whole entry, looked up): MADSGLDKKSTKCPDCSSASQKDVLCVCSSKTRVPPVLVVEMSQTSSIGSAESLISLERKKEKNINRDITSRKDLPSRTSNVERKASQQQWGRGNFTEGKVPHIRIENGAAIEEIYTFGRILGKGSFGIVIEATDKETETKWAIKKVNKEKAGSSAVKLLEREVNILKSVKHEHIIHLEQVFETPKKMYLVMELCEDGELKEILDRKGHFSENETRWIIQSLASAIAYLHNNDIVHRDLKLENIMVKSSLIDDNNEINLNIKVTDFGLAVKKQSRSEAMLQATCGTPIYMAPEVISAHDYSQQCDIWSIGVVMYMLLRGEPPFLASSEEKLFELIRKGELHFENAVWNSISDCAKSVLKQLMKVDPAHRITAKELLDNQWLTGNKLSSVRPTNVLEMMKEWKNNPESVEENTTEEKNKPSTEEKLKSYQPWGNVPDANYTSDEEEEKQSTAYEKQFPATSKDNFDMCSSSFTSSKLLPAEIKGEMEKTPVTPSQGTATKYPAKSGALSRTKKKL

O=C1Cc2c([nH]c3ccc(Br)cc23)-c2ccccc2N1
residual activity [1]: 36% | residual activity [2]: 97% | residual activity [3]: 81% | residual activity [4]: 99% | residual activity [5]: 91% | residual activity [6]: 72% | residual activity [7]: 25% | residual activity [8]: 81% | residual activity [9]: 68% | residual activity [10]: 76% | residual activity [11]: 28% | residual activity [12]: 53%

COc1ccc(-c2cnc3c(-c4ccsc4)cnn3c2)cc1
residual activity [1]: 2% | residual activity [2]: 95% | residual activity [3]: 96% | residual activity [6]: 127% | residual activity [7]: 95% | residual activity [8]: 99% | residual activity [9]: 97% | residual activity [10]: 97% | residual activity [11]: 97% | residual activity [12]: 97%

O=c1c(-c2ccc(F)cc2)c(-c2ccncc2)[nH]n1-c1ccc(Cl)cc1
residual activity [6]: 41% | residual activity [7]: 37% | residual activity [13]: 77% | residual activity [14]: 99%

N#Cc1c(NC(=O)c2cccc3ccccc23)sc2c1CCCC2
residual activity [15]: 92% | residual activity [3]: 92% | residual activity [9]: 93% | residual activity [11]: 93% | residual activity [13]: 99% | residual activity [16]: 88% | residual activity [12]: 67%

O=C1C(Cl)=C(N2C(=O)CCC2=O)C(=O)c2ccccc21
residual activity [1]: 98% | residual activity [15]: 88% | residual activity [4]: 100% | residual activity [5]: 90% | residual activity [6]: 100% | residual activity [7]: 101% | residual activity [8]: 94% | residual activity [9]: 83% | residual activity [10]: 89% | residual activity [11]: 94% | residual activity [14]: 101% | residual activity [16]: 94% | residual activity [12]: 68%

O=S(=O)(NCCNC/C=C/c1ccc(Br)cc1)c1cccc2cnccc12
residual activity [1]: 57% | residual activity [11]: 59% | residual activity [16]: 61%

O=c1cc(N2CCOCC2)oc2c(-c3ccccc3)cccc12
residual activity [3]: 78% | residual activity [12]: 68%

O=C(CCCc1ccc(-c2ccccc2F)cc1)Nc1ccc(O)cc1
residual activity [17]: 106% | residual activity [15]: 100% | residual activity [2]: 100% | residual activity [3]: 108% | residual activity [4]: 109% | residual activity [5]: 106% | residual activity [6]: 100% | residual activity [7]: 79% | residual activity [8]: 93% | residual activity [9]: 92% | residual activity [10]: 103% | residual activity [11]: 95% | residual activity [18]: 105% | residual activity [13]: 102% | residual activity [14]: 100% | residual activity [16]: 94% | residual activity [12]: 90%

NCCNc1ncc(C(N)=O)c(Nc2cccc(C(F)(F)F)c2)n1
residual activity [1]: 20% | residual activity [6]: 6% | residual activity [7]: 0% | residual activity [8]: 78% | residual activity [9]: 25% | residual activity [10]: 78% | residual activity [11]: 28% | residual activity [14]: 73% | residual activity [16]: 32% | residual activity [12]: 79%

COc1ccc(CNC(=O)Nc2ncc([N+](=O)[O-])s2)cc1
residual activity [15]: 78% | residual activity [9]: 79% | residual activity [12]: 59%

Fc1ccc(-c2nc3n(c2-c2ccncc2)CCS3)cc1
residual activity [19]: 93% | residual activity [15]: 79% | residual activity [9]: 88% | residual activity [10]: 99% | residual activity [11]: 83% | residual activity [16]: 76%
